Data as given in PubChem BioAssay AID1159580 (chemical genetic matrix, 2015).
Values joined by “and” are separate entries in the source; they are usually repeats but may differ in a detail not shown here. Equal entries are not always repeated. The whole screen tested about 5,500 compounds, of which about 2,000 (36%) were called active. Another 18% or so got no clear call; they are omitted. No stated cut-off is given here; in the data, active means normalized growth mostly below about 0.91 (no sharp cut-off); inconclusive means no clear call, values can overlap the other calls; inactive means mostly above about 0.92. Some of the results follow.

Test: chemical genetic growth profiling, strain panel (AID 1159580);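 further: tested at 20 µM; growth read once vehicle control cultures reached saturation at 30 °C; 1 = growth at the plate median or of vehicle wells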
Conditions: S. cerevisiae deletion strains, growth OD

Measured: normalized growth

CCCN(CCC)C(=O)C(CCC(=O)O)NC(=O)c1ccccc1 (stereo not given)
inactive: locus YAL013W, strain DEP1, stronger effect = lower value 0.996 and 1.01 | locus YAL021C, strain ccr4, stronger effect = lower value 0.98 | locus YAL026C, strain drs2, stronger effect = lower value 0.987 | locus YAL030W, strain snc1, stronger effect = lower value 1 | locus YAL040C, strain CLN3, stronger effect = lower value 1 | locus YBL061C, strain skt5, stronger effect = lower value 0.983 | locus YBR009C, strain hhf1, stronger effect = lower value 0.992 | locus YBR021W, strain FUR4, stronger effect = lower value 1.01 | locus YBR023C, strain chs3, stronger effect = lower value 0.992 | locus YBR171W, strain sec66, stronger effect = lower value 0.98 | locus YBR229C, strain ROT2, stronger effect = lower value 0.999 | locus YBR231C, strain swc5, stronger effect = lower value 0.979 | locus YBR279W, strain paf1, stronger effect = lower value 0.979 | locus YCL011C, strain gbp2, stronger effect = lower value 0.983 | locus YCL016C, strain dcc1, stronger effect = lower value 1.01 | locus YCL029C, strain bik1, stronger effect = lower value 0.985 | locus YCL061C, strain MRC1 (second series), stronger effect = lower value 1 | locus YCL061C, strain MRC1, stronger effect = lower value 0.994 | locus YCL069W, strain vba3, stronger effect = lower value 0.996 | locus YCR088W, strain abp1, stronger effect = lower value 0.98 | locus YDL005C, strain med2, stronger effect = lower value 0.99 | locus YDL035C, strain GPR1, stronger effect = lower value 1.02 | locus YDL040C, strain nat1, stronger effect = lower value 0.993 | locus YDL074C, strain BRE1, stronger effect = lower value 0.987 | locus YDL101C, strain DUN1, stronger effect = lower value 0.994 | locus YDL134C, strain PPH21, stronger effect = lower value 0.996 | locus YDL185W, strain tfp1, stronger effect = lower value 0.958 | locus YDL192W, strain arf1, stronger effect = lower value 0.979 | locus YDR001C, strain nth1, stronger effect = lower value 0.973 | locus YDR069C, strain doa4, stronger effect = lower value 0.993 | locus YDR101C, strain arx1, stronger effect = lower value 0.994 | locus YDR137W, strain rgp1, stronger effect = lower value 1.02 | locus YDR150W, strain NUM1, stronger effect = lower value 0.991 and 0.999 | locus YDR159W, strain sac3, stronger effect = lower value 0.935 | locus YDR162C, strain NBP2, stronger effect = lower value 1 | locus YDR195W, strain ref2 1.02 | locus YDR297W, strain sur2, stronger effect = lower value 0.987 | locus YDR318W, strain mcm21, stronger effect = lower value 0.994 | locus YDR334W, strain swr1, stronger effect = lower value 0.962 | locus YDR335W, strain msn5, stronger effect = lower value 0.981 | locus YDR363W, strain ESC2, stronger effect = lower value 1.01 | locus YDR388W, stronger effect = lower value 1 | locus YDR392W, strain spt3, stronger effect = lower value 0.986 | locus YDR502C, strain sam2, stronger effect = lower value 1.01 | locus YEL003W, strain gim4, stronger effect = lower value 0.997 | locus YEL037C, strain rad23, stronger effect = lower value 0.982 | locus YEL061C, strain CIN8 (second series), stronger effect = lower value 0.965 | locus YEL061C, strain CIN8, stronger effect = lower value 0.992 | locus YER002W, strain NOP16, stronger effect = lower value 0.986 | locus YER015W, strain faa2, stronger effect = lower value 0.989 | locus YER016W, strain bim1, stronger effect = lower value 0.992 | locus YER110C, stronger effect = lower value 0.991 | locus YER111C, strain swi4, stronger effect = lower value 0.996 | locus YER155C, strain BEM2 (second series), stronger effect = lower value 0.985 | locus YER155C, strain BEM2, stronger effect = lower value 1 | locus YER167W, strain BCK2, stronger effect = lower value 0.993 | locus YFR010W, strain ubp6, stronger effect = lower value 0.982 | locus YGL078C, strain dbp3, stronger effect = lower value 0.996 | locus YGL086W, strain mad1, stronger effect = lower value 1.01 | locus YGL167C, strain pmr1, stronger effect = lower value 0.986 | locus YGL173C, strain kem1, stronger effect = lower value 0.982 | locus YGL227W, strain vid30, stronger effect = lower value 0.986 | locus YGL240W, strain doc1, stronger effect = lower value 0.987 | locus YGL248W, strain PDE1, stronger effect = lower value 1.01 | locus YGL253W, strain hxk2, stronger effect = lower value 0.982 | locus YGR078C, strain PAC10, stronger effect = lower value 0.984 and 1.01 | locus YGR135W, strain pre9, stronger effect = lower value 0.989 | locus YGR229C, strain SMI1, stronger effect = lower value 1.02 | locus YGR252W, strain gcn5, stronger effect = lower value 1.13 | locus YHR013C, strain ard1, stronger effect = lower value 1.01 | locus YHR027C, strain rpn1, stronger effect = lower value 0.982 | locus YHR030C, strain SLT2, stronger effect = lower value 0.992 | locus YHR079C, strain IRE1 (second series), stronger effect = lower value 0.991 | locus YHR079C, strain IRE1, stronger effect = lower value 0.979 | locus YHR094C, strain hxt1, stronger effect = lower value 0.943 | locus YHR129C, strain ARP1, stronger effect = lower value 0.998 | locus YHR142W, strain chs7, stronger effect = lower value 0.977 | locus YHR200W, strain rpn10, stronger effect = lower value 0.989 | locus YIL066C, strain RNR3, stronger effect = lower value 0.994 | locus YIL073C, strain SPO22, stronger effect = lower value 0.93 | locus YIL125W, strain kgd1, stronger effect = lower value 0.985 | locus YIR030C, strain dcg1, stronger effect = lower value 0.988 | locus YJL092W, strain hpr5, stronger effect = lower value 0.997 | locus YJL095W, strain BCK1 (second series), stronger effect = lower value 0.968 | locus YJL095W, strain BCK1, stronger effect = lower value 0.968 and 0.993 | locus YJL115W, strain asf1, stronger effect = lower value 0.99 | locus YJL129C, strain trk1, stronger effect = lower value 0.968 | locus YJL134W, strain LCB3, stronger effect = lower value 1 | locus YJL154C, strain vps35, stronger effect = lower value 0.962 | locus YJL164C, strain tpk1, stronger effect = lower value 1 | locus YJL166W, strain qcr8, stronger effect = lower value 0.983 | locus YJL168C, strain set2, stronger effect = lower value 0.985 | locus YJL187C, strain SWE1 (second series), stronger effect = lower value 0.982 | locus YJR043C, strain POL32, stronger effect = lower value 0.985 | locus YJR066W, strain TOR1, stronger effect = lower value 0.926
